Screens: PubChem, several laboratories
MsrA act – activators of bovine methionine sulfoxide reductase A. activation, % at 10.6 µM. 0.3% of 360,000 active. AID 602163. purified bovine MsrA, absorbance read-out; in the data active = activation above about 7.5%;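 note: 0% = vehicle and 100% = reference activator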
SMARCA2 act – activators of SMARCA2 function; 1% of 370,000 active; AID 652017; MG213 cells, MMTV-luciferase reporter, dexamethasone, overnight; activation, % at 9.1 µM; in the data active = activation above about 7.8%;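 note: 0% = vehicle wells and 100% = reference activator wells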
MsrA inhibitor – inhibitors of bovine MsrA | purified bovine MsrA, absorbance read-out | 0.75% of 360,000 active | inhibition, % at 15.5 µM | AID 651718; in the data active = inhibition above about 4.5%;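 note: 0% = vehicle wells with enzyme and 100% = reference inhibitor wells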
ABCB6 inh 2 – human ABCB6 transporter inhibition; Q9NP58; K562-ABCB6 porphyrin accumulation, flow cytometry, 1 h; active compounds read low; fluorescence ratio to DMSO, % at 10 µM; 0.19% of 360,000 active;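 active = fluorescence ratio to DMSO below 75%, the collection mean minus 3 SD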;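 note: signal is porphyrin accumulated inside mitochondria; 100% equals median channel fluorescence of DMSO control wells; lower ratio means ABCB6 inhibition with less porphyrin fluorescence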
Target sequence (Q9NP58 whole entry, looked up): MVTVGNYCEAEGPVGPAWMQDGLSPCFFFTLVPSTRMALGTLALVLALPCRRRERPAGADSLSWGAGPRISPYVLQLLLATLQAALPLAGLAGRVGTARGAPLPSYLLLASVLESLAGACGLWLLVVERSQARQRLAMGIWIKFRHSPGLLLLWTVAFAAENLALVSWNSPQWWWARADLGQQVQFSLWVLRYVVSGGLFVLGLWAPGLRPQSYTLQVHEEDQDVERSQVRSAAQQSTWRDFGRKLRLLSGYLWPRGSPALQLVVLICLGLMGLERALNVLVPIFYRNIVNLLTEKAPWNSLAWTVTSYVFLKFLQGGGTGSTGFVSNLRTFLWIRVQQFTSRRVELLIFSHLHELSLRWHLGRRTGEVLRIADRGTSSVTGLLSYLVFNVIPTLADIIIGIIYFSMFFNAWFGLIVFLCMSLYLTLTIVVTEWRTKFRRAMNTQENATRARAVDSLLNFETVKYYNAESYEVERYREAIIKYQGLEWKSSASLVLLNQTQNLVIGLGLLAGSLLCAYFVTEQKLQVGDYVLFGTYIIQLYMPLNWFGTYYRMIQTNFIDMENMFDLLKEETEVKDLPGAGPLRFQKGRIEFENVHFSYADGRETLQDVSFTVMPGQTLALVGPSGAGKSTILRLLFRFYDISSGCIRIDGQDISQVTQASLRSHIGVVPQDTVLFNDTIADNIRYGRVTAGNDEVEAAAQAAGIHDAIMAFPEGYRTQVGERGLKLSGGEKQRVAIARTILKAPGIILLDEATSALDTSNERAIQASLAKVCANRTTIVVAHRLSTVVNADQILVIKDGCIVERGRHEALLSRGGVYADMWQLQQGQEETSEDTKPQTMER
SMARCA2 conf – SMARCA2 activation, confirmation screen. shares compounds with SMARCA2 act. MG213 cells, MMTV-luciferase with dexamethasone, luminescence, overnight; MG213 cells expressing E1A, Rb sequestered; DMSO wells 0%, reference activator 100%. activation, % at 9.1 µM. 30% of 3,500 active;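 active = activation above its plate's cutoff, the mean activation of tested wells plus 3 SD, cut at about 7.9% in these data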
VP16 Luc act – activates GAL4-VP16 luciferase, flagging SMARCA2 activator hits | shares compounds with SMARCA2 act | HEK293 GAL4-VP16 pG5luc reporter, luciferase luminescence; scaled: DMSO wells 0%, SAHA wells 100% | activation, % at 9.1 µM | 41% of 3,500 active;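 active = activation above the solvent-only control well mean plus 3 SD, averaged across control plates, cut at about 5.2% in these data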
An asterisk follows results filed as active; ! = not confirmed by another sample. Hits are enriched below; roughly 2.1% of the tested compounds scored in any of these assays.

Screening C/C(N)=C(/C#N)C(=O)CSc1n[nH]c(-c2ccccc2Br)n1 returned MsrA act -12, SMARCA2 act 8.6*!, MsrA inhibitor 0, ABCB6 inh 2 98, SMARCA2 conf -1 and VP16 Luc act 1.
Screening O=C(C1CCC1)n1ccc2ccc(-c3ccc4ccn(Cc5ccccc5)c4c3)cc21 returned SMARCA2 act 1.
For Cc1ccccc1Cn1ccc2ccc(-c3ccc4ccn(Cc5ccccc5)c4c3)cc21 the results were SMARCA2 act -3.
`Cc1cccc(NC(=O)c2ccc([N+](=O)[O-])o2)n1` gave MsrA act 1, SMARCA2 act 11*, MsrA inhibitor 1, ABCB6 inh 2 100, SMARCA2 conf 15* and VP16 Luc act 3.
For O=C(N/N=C/c1cc2ccccc2[nH]1)c1ccccc1Cl the results were MsrA act -4, SMARCA2 act 8.2*, MsrA inhibitor 3, ABCB6 inh 2 99, SMARCA2 conf -2 and VP16 Luc act 0.
CCOC(=O)NC(=O)/C(C#N)=C\Nc1ccc(Cl)cc1Cl was read as MsrA act -10, SMARCA2 act 9.0*, MsrA inhibitor -1, ABCB6 inh 2 99, SMARCA2 conf 1 and VP16 Luc act 7.9*.
`O=C(NC1=NCCS1)c1ccccc1OCc1ccc(F)cc1` gave MsrA act -10, SMARCA2 act 10*, MsrA inhibitor 1, ABCB6 inh 2 91, SMARCA2 conf -1 and VP16 Luc act 2.
`COc1ccc(C(=O)/C=C/c2ccc(OC)cc2OC)c(O)c1` gave MsrA act -1, SMARCA2 act 3, MsrA inhibitor 1 and ABCB6 inh 2 100.
Screening O=C(Oc1ccccc1/C=C\C(=O)c1cc2ccccc2o1)c1ccccc1 returned MsrA act -2, SMARCA2 act 8.7*, MsrA inhibitor 1, ABCB6 inh 2 100, SMARCA2 conf 2 and VP16 Luc act 9.6*.
For CC1=C2NC(N)=[N+](Cc3ccc4c(c3)OCO4)CC2n2c(=O)n(-c3ccccc3)c(=O)n2C1 (stereo not drawn) the results were SMARCA2 act 0.
`O=[N+]([O-])c1ccc2nc(-c3ccc(Cl)cc3)n(OCc3ccccc3)c2c1` gave MsrA act -1, SMARCA2 act 11*, MsrA inhibitor 1, ABCB6 inh 2 96, SMARCA2 conf 7 and VP16 Luc act 11*.
`CCCCN(C(=O)C(C)Oc1ccc(Cl)cc1)c1c(N)n(CCCC)c(=O)[nH]c1=O` (stereo not drawn) gave MsrA act -3, SMARCA2 act 8.2*, MsrA inhibitor 0, ABCB6 inh 2 93, SMARCA2 conf -1 and VP16 Luc act -2.
For O=C(/C=C/c1ccc(Cl)cc1Cl)N1CCN(c2ccc([N+](=O)[O-])c(N3CCOCC3)c2)CC1 the results were MsrA act -5, SMARCA2 act 9.9*, MsrA inhibitor -1, ABCB6 inh 2 95, SMARCA2 conf 0 and VP16 Luc act 2.
For COc1ccc2c(c1)c(C(=O)N/N=C/c1ccccc1Cl)c(C)n2C the results were MsrA act -3, SMARCA2 act -2, MsrA inhibitor 0 and ABCB6 inh 2 102.
O=C(Nc1nnc(C(F)(F)F)s1)c1cccnc1 was read as MsrA act -1, SMARCA2 act 9.0*, MsrA inhibitor 1, ABCB6 inh 2 97, SMARCA2 conf 3 and VP16 Luc act 9.3*.
`Cn1cccc1CC(=O)NN=C/C=C\c1ccco1` gave SMARCA2 act -6.
`Cc1cccc(NC(=O)c2cc3c(=O)n4ccccc4nc3s2)c1` gave MsrA act -1, SMARCA2 act -3, MsrA inhibitor 4 and ABCB6 inh 2 99.
CC(C)N1CCCCC(NC(=O)c2c(F)cccc2F)C1=O (stereo not drawn) was read as SMARCA2 act -1.
Screening Cc1ccc(N2Cc3ccccc3C2=S)cc1 returned MsrA act -2, SMARCA2 act 13*, MsrA inhibitor 0, ABCB6 inh 2 99, SMARCA2 conf 12* and VP16 Luc act 11*.
For COc1ccc(C(=O)N/N=C(/C)c2cccc(NC(=O)C(F)(F)F)c2)cc1 the results were MsrA act -3, SMARCA2 act 14*, MsrA inhibitor 0, ABCB6 inh 2 96, SMARCA2 conf 8 and VP16 Luc act 7.0*.
C(=C\c1nc(-c2ccncc2)no1)/c1ccccc1 was read as MsrA act 0, SMARCA2 act 8.1*, MsrA inhibitor 1, ABCB6 inh 2 97, SMARCA2 conf 8.1* and VP16 Luc act 5.3*.
CCOc1cc2oc(=O)c3c(c2cc1Cl)CCC3 was read as MsrA act -3, SMARCA2 act 0, MsrA inhibitor 1 and ABCB6 inh 2 88.
`CCOC(=O)NC(=O)/C(C#N)=C\Nc1sccc1C(=O)OC` gave MsrA act -7, SMARCA2 act 6, MsrA inhibitor 2 and ABCB6 inh 2 101.
O=C(N/N=C/c1ccccn1)c1ccc(Cl)cc1 was read as MsrA act -2, SMARCA2 act 13*, MsrA inhibitor 1, ABCB6 inh 2 99, SMARCA2 conf -7 and VP16 Luc act 21*.
`COc1ccc(-c2nc(C#N)c(NCc3ccc(F)cc3)o2)cc1OC` gave MsrA act 2, SMARCA2 act 0, MsrA inhibitor 1 and ABCB6 inh 2 108.
COc1cc(OC)nc(C(NC(=O)C2CCN(Cc3c[nH]c4ccccc34)CC2)c2ccc(Cl)cc2)n1 (stereo not drawn) was read as MsrA act -2, SMARCA2 act 12*, MsrA inhibitor -1, ABCB6 inh 2 94, SMARCA2 conf -4 and VP16 Luc act 1.
`CCCCC(=O)Nc1ccc2c(c1)nc1n2CCSC1` gave MsrA act -3, SMARCA2 act 8.1*, MsrA inhibitor 0, ABCB6 inh 2 99, SMARCA2 conf 8.0* and VP16 Luc act 5.8*.
Screening C=CCN(CC#CC1=CCCCC1)Cc1ccc(OC)cc1OC returned SMARCA2 act -2.
Cc1ccccc1NC(=O)COC(=O)c1ccc(S(C)(=O)=O)c([N+](=O)[O-])c1 was read as MsrA act -10, SMARCA2 act 16*, MsrA inhibitor -1, ABCB6 inh 2 107, SMARCA2 conf 3 and VP16 Luc act 3.
COc1ccc(C(=O)NC2CCCCCC2)cc1S(=O)(=O)N1CCCC1 was read as MsrA act -10, SMARCA2 act 0, MsrA inhibitor -1 and ABCB6 inh 2 103.
